Targets with a hit are over-represented here; the source holds about 8,800 in all. About 0.5% of all pairs of compound and target were hits. A number with no mark means an inactive call.

UniProt Q8N163, sequence (Q8N163 whole entry, looked up): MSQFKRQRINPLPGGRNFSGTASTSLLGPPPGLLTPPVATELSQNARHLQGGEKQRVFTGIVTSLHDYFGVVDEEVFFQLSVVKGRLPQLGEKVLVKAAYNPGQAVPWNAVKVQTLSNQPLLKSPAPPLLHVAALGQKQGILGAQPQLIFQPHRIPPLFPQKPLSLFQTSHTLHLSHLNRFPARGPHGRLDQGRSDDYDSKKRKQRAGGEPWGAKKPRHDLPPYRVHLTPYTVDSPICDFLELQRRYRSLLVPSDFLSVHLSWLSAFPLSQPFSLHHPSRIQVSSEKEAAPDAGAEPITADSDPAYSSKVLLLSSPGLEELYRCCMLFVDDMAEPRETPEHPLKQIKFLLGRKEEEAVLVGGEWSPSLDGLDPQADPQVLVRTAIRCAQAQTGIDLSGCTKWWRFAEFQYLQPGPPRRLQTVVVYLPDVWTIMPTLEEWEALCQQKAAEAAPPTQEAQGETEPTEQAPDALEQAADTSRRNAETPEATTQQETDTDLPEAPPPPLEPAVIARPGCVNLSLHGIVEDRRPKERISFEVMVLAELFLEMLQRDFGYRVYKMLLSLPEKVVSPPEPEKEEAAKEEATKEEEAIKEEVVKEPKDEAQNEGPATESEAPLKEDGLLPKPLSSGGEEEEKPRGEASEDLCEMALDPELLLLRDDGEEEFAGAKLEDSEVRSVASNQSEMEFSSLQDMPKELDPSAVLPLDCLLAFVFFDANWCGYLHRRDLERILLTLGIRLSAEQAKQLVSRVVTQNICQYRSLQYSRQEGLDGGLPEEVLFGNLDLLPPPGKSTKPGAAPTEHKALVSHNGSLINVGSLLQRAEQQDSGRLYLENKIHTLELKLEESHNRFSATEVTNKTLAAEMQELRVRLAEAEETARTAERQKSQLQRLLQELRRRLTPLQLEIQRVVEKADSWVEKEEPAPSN
UniProt Q96SN8, sequence (Q96SN8 whole entry, looked up): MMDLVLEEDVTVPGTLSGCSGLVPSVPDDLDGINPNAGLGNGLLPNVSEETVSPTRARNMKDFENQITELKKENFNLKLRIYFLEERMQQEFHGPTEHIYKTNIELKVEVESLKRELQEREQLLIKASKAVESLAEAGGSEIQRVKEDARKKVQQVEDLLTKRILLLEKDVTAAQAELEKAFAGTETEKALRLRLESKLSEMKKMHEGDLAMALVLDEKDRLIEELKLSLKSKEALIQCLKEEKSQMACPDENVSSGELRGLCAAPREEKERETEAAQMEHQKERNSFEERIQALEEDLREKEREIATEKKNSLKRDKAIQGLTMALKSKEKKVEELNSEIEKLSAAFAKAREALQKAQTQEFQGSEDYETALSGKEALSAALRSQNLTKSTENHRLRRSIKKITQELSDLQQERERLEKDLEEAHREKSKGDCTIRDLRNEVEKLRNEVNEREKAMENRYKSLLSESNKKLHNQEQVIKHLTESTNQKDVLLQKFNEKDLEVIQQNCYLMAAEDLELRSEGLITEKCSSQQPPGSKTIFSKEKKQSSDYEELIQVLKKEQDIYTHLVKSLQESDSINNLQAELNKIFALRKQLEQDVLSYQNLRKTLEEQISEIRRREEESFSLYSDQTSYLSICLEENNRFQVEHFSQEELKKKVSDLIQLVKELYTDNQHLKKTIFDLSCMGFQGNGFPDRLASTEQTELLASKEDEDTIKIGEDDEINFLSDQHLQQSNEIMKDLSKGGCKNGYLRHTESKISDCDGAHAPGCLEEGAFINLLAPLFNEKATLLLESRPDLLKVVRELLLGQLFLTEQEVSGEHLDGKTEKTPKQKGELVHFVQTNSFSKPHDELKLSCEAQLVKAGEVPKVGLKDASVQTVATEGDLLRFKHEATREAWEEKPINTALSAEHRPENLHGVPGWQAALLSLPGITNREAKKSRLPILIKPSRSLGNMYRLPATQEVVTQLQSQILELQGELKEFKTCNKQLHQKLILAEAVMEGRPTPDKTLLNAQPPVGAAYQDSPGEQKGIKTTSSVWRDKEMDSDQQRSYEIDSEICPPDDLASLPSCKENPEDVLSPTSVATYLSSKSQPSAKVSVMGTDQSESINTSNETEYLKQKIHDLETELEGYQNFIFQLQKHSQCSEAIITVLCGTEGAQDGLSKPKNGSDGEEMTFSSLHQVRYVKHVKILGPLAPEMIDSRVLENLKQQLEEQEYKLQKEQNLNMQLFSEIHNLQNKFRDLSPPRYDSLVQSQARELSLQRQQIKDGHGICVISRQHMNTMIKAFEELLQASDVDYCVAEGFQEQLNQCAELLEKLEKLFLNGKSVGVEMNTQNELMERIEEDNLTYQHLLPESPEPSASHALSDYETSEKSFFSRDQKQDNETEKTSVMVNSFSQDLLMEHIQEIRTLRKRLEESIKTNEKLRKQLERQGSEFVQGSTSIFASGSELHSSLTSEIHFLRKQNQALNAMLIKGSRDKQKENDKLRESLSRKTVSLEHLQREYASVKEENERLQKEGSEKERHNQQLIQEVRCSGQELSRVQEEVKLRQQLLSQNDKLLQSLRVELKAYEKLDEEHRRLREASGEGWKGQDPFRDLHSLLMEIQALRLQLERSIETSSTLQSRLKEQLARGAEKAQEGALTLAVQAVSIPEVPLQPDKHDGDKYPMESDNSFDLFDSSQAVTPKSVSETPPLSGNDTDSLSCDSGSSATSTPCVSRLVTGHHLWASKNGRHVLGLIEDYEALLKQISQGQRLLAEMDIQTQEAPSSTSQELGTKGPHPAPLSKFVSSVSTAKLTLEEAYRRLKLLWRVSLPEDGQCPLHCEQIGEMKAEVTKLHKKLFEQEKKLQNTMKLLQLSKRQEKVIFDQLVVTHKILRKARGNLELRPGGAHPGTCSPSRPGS
UniProt Q8N5S9, sequence (Q8N5S9 whole entry, looked up): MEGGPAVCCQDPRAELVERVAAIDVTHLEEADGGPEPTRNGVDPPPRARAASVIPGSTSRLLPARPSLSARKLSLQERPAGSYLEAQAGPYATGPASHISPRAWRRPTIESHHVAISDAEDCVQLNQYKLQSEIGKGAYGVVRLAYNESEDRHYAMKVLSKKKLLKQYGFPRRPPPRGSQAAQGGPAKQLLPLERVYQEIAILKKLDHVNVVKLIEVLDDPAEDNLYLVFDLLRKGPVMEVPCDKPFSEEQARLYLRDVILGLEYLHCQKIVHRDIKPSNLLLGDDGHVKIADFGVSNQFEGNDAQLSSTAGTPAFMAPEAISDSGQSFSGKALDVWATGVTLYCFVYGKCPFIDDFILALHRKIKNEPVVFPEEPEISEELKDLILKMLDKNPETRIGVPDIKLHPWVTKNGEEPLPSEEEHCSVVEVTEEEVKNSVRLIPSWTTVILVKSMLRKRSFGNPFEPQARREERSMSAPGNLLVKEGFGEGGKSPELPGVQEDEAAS
UniProt Q9NW68, sequence (Q9NW68 whole entry, looked up): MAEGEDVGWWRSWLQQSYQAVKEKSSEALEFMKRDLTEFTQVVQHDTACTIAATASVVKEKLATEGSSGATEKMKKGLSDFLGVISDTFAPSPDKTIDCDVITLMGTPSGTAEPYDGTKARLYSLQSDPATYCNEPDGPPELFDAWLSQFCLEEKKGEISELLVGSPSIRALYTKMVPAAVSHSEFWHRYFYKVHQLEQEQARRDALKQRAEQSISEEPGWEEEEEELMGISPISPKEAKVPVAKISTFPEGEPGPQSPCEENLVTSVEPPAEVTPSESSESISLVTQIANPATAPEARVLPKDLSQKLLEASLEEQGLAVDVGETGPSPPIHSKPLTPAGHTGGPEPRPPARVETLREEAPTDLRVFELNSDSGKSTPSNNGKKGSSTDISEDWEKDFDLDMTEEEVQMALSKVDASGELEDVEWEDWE
UniProt Q8N960, sequence (Q8N960 whole entry, looked up): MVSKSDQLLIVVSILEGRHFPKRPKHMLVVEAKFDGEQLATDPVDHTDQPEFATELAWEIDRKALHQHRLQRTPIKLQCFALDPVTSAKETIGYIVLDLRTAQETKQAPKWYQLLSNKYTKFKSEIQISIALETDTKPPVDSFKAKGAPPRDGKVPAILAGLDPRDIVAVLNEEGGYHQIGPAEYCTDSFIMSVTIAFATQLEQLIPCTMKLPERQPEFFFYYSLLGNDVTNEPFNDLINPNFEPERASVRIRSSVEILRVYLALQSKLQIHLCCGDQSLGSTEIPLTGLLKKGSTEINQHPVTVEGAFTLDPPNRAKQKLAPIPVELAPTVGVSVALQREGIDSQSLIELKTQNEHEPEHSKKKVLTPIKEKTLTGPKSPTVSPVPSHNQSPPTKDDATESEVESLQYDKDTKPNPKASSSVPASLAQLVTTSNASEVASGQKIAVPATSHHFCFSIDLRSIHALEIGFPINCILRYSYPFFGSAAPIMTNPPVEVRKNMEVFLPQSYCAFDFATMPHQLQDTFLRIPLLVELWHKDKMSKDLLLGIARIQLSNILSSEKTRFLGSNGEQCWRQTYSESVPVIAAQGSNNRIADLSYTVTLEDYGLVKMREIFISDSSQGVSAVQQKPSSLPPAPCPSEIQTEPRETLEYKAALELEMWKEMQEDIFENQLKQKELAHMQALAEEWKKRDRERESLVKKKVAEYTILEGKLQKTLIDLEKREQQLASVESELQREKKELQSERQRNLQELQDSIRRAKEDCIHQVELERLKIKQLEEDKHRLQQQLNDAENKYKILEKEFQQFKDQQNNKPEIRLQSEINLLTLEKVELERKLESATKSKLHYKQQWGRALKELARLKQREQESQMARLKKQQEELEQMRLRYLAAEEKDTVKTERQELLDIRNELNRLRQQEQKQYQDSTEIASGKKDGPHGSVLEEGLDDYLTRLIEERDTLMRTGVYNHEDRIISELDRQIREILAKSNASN
UniProt Q86WR0, sequence (Q86WR0 whole entry, looked up): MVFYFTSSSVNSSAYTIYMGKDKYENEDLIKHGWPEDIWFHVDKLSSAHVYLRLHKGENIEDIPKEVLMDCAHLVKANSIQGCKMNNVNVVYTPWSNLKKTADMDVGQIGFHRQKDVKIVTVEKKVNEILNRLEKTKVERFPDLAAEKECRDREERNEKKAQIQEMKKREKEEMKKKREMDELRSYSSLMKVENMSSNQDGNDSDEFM
UniProt P18859, sequence (P18859 whole entry, looked up): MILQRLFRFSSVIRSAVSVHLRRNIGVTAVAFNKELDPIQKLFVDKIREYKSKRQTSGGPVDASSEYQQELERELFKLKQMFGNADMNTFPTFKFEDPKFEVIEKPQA

Compound in the experiment: Cc1ccc(NC(=O)c2ccc(CN3CC[C@H](N(C)C)C3)c(C(F)(F)F)c2)cc1Nc1nccc(-c2cncnc2)n1 [bafetinib]
Kind of experiment: log2 fold change, soluble protein after heating vs DMSO (PISA); higher = thermal stabilisation; K562 lysate, 10 uM; active = over 0.2 and 3.5 SD of the protein, either way, in both replicates (recomputed). In short, it runs like this: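 Values give the log-two fold change in thermal stability against solvent controls, from duplicates. Crude K562 extract at 1 mg/mL protein, made by dounce homogenisation in PBS pH 7.4 with 1 mM MgCl2, was treated with 10 μM compound for 30 min. After 3 min heating across 48°C-58°C, aliquots were pooled, adjusted to 0.5% NP-40 at 4°C and centrifuged at 21,000xg for 90 min. The supernatant was measured by TMTpro 16plex LC-MS/MS with channel sums equalised.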
With BRD4 (UniProt O60885), the log2 fold change is -0.024.

Regarding CAMKK1 isoform 2 (UniProt Q8N5S9), the log2 fold change was -0.021.

Consider ATG13 isoform 2 (UniProt O75143), for which the log2 fold change was -0.123.

Regarding ATAD1 (UniProt Q8NBU5), the log2 fold change is -0.008.

In the case of BSDC1 (UniProt Q9NW68), the log2 fold change is -0.012.

As for ATP5PF isoform 2 (UniProt P18859), the log2 fold change is 0.221.

With CAD (UniProt P27708), the log2 fold change was -0.052.

In the case of CHCHD2 (UniProt Q9Y6H1), the log2 fold change is 0.288.

Take CHCHD4 isoform 2 (UniProt Q8N4Q1): the log2 fold change was -0.029.

In the case of CCNC (UniProt P24863), the log2 fold change was -0.123.

Consider CELF2 isoform 3 (UniProt O95319), for which the log2 fold change was -0.042.

With CEP120 (UniProt Q8N960), the log2 fold change was -0.257.

As for CCDC25 (UniProt Q86WR0), the log2 fold change was 0.008.

With CELF1 isoform 4 (UniProt Q92879), the log2 fold change was -0.09.

As to BNIP1 (UniProt Q12981), the log2 fold change was -0.019.

CHD5 (UniProt Q8TDI0): the log2 fold change was -0.042.

Turning to ATP2B4 (UniProt P23634), the log2 fold change is -0.125.

For CANX isoform 2 (UniProt P27824), the log2 fold change was 0.017.

Consider BCKDK (UniProt O14874), for which the log2 fold change is 0.012.

CCAR2 (UniProt Q8N163): the log2 fold change was -0.011.

As for CDC40 (UniProt O60508), the log2 fold change was -0.033.

As to CDK5RAP2 (UniProt Q96SN8), the log2 fold change was 0.
